Test results taken from PubChem BioAssay (NCI).
About 79,000 compounds went through this panel and 15% of them were active in at least one assay; those are over-represented in the sample as a whole. Active and inactive are the calls of the source. No stated cut-off is given here; in the data, active means growth inhibition above about 70%; inactive means the rest.

How the values were obtained:
[1] = NCI Yeast Anticancer Drug Screen. Data for the rad52 strain (AID 147);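 further: 0% = growth of vehicle-treated control cultures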; details: S. cerevisiae rad52 mutant growth inhibition, stronger effect = higher value
Procedure, shortened: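 Compounds are applied to a genetically defined yeast strain lacking normal DNA damage repair, and inhibition of growth is expressed relative to cultures given vehicle only.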

[2] = NCI Yeast Anticancer Drug Screen. Data for the wt1 strain (AID 149);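 further: 0% = growth of vehicle-treated wt1 cultures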; details: S. cerevisiae wt1 strain (SPY 50644) growth inhibition, stronger effect = higher value
Procedure, shortened: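 Readout: yeast growth inhibition, normalised to vehicle controls, in the wt1 strain exposed to test compounds.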

[3] = NCI Yeast Anticancer Drug Screen. Data for the rad50EPP+ strain (AID 151);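 further: 0% = growth of vehicle-treated control cultures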; details: S. cerevisiae rad50 mutant strain, stronger effect = higher value
Procedure, shortened: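 Compounds were applied to the rad50EPP+ yeast strain, which bears a defined DNA repair alteration, and growth inhibition was determined relative to vehicle-treated cultures.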

[4] = NCI Yeast Anticancer Drug Screen. Data for the mgt1 strain (AID 153); details: S. cerevisiae mgt1 mutant growth inhibition, stronger effect = higher value
Procedure, shortened: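 Strain: mgt1 yeast, one of a set carrying defined DNA damage repair or cell cycle control alterations. Compound-treated growth compared with vehicle.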

[5] = NCI Yeast Anticancer Drug Screen. Data for the rad50 strain (AID 155);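 further: 0% = growth of vehicle-only cultures of the same strain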; details: S. cerevisiae rad50 strain growth inhibition, stronger effect = higher value
Procedure, shortened: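 Compounds were tested on a yeast strain with an engineered DNA damage repair alteration; the reported value is growth inhibition normalised to vehicle treatment.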

[6] = NCI Yeast Anticancer Drug Screen. Data for the mec2-1 strain (AID 157); details: S. cerevisiae mec2-1 strain, stronger effect = higher value
Procedure, shortened: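 Strain: mec2-1 (DNA repair/cell cycle alteration). Compound exposure, then growth measured; inhibition expressed relative to vehicle.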

[7] = NCI Yeast Anticancer Drug Screen. Data for the rad14 strain (AID 159);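 further: 0% = growth of vehicle-treated control cultures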; details: S. cerevisiae rad14 strain growth inhibition, stronger effect = higher value
Procedure, shortened: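 Compound-treated yeast with a defined DNA-repair lesion; growth inhibition normalised to vehicle-treated cultures.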

[8] = NCI Yeast Anticancer Drug Screen. Data for the sgs1 mgt1 strain (AID 161);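 further: 0% = growth of cultures given vehicle only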; details: S. cerevisiae sgs1 mgt1 strain, stronger effect = higher value
Procedure, shortened: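 Test agents were incubated with a DNA-repair-mutant yeast strain. Growth was then read and compared against vehicle-treated controls.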

[9] = NCI Yeast Anticancer Drug Screen. Data for the CLN2oe strain (AID 163);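 further: 0% = growth of vehicle-only control cultures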; details: S. cerevisiae CLN2oe strain, stronger effect = higher value
Procedure, shortened: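 Growth of a genetically modified yeast strain is measured after compound exposure and compared with cultures given vehicle alone.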

[10] = NCI Yeast Anticancer Drug Screen. Data for the cln2 rad14 strain (AID 165);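 further: 0% = growth equal to vehicle treated cultures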; details: S. cerevisiae cln2 rad14 strain, stronger effect = higher value
Procedure, shortened: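 Compounds are applied to the cln2 rad14 yeast strain, and growth is then compared with that of vehicle-treated cultures to give inhibition.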

[11] = NCI Yeast Anticancer Drug Screen. Data for the bub3 strain (AID 167); details: S. cerevisiae bub3 mutant strain, stronger effect = higher value
Procedure, shortened: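 Growth of a checkpoint-deficient yeast mutant is measured after compound exposure. Values represent inhibition relative to vehicle.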

[12] = NCI Yeast Anticancer Drug Screen. Data for the wt2 strain (AID 169);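 further: 0% = growth of vehicle-treated yeast cultures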; details: S. cerevisiae wt2 strain growth inhibition, stronger effect = higher value
Procedure, shortened: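 This strain belongs to a panel of yeast strains with defined genetic alterations in DNA damage repair or cell cycle control. Compounds are applied, and growth inhibition is measured against vehicle-treated cultures.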

[13] = NCI Yeast Anticancer Drug Screen. Data for the sgs1 strain (AID 173);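 further: 0% = growth of vehicle-only control cultures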; details: S. cerevisiae sgs1 mutant, stronger effect = higher value
Procedure, shortened: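 Growth of a yeast strain bearing a defined genetic alteration is measured after compound treatment. Inhibition is expressed relative to vehicle-only controls.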

[14] = NCI Yeast Anticancer Drug Screen. Data for the mlh1 rad18 strain (AID 175); details: S. cerevisiae mlh1 rad18 strain growth inhibition, stronger effect = higher value
Procedure, shortened: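 Read-out is yeast growth inhibition, calculated against vehicle-only controls. The compound was applied to a strain engineered with DNA damage repair alterations.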

[15] = NCI Yeast Anticancer Drug Screen. Data for the rad18 strain (AID 177); details: S. cerevisiae rad18 mutant growth inhibition, stronger effect = higher value
Procedure, shortened: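 Growth of the mutant yeast strain after compound exposure, normalised to vehicle-only cultures.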

[16] = NCI Yeast Anticancer Drug Screen. Data for the mlh1 strain (AID 171);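 further: 0% = growth of vehicle-treated control cultures of the same strain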; details: S. cerevisiae mlh1 strain growth inhibition, stronger effect = higher value
Procedure, shortened: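 Growth of the mutant yeast strain after compound exposure, expressed as inhibition relative to vehicle-only controls.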

[17] = at 5.0 µM (retest, dose inferred, filed as 0.5)
[18] = at 50.0 µM (retest, dose inferred, filed as 5.0)

Measured: growth inhibition

CC(C)(C)c1cc([N+](=O)[O-])cc([N+](=O)[O-])c1O
active: [5]; [18] 100% | [5]; at 50.0 µM 78.8% | [6]; [18] 99% | [6]; at 50.0 µM 72.2% | [8]; at 50.0 µM 84.3% | [10]; at 50.0 µM 73.4% | [14]; [18] 100%
inactive: [1]; at 1.2 µM -11% | [1]; at 3.7 µM -17% | [1]; at 11.0 µM -1% | [1]; at 33.0 µM 17% | [1]; at 100.0 µM 33% | [2]; at 1.2 µM -16% | [2]; at 3.7 µM -23% | [2]; at 11.0 µM -7% | [2]; at 33.0 µM 12% | [2]; at 100.0 µM 38% | [3]; at 1.2 µM -54% | [3]; at 3.7 µM -54% | [3]; at 11.0 µM -44% | [3]; at 33.0 µM -25% | [3]; at 100.0 µM -13% | [4]; at 1.2 µM -52% | [4]; at 3.7 µM -34% | [4]; at 11.0 µM 21% | [4]; at 33.0 µM -11% | [4]; at 100.0 µM 43% | [5]; at 1.2 µM -24% | [5]; at 3.7 µM -26% | [5]; [17] 46% | [5]; at 11.0 µM -5% | [5]; at 33.0 µM 1% | [5]; at 100.0 µM 22% | [6]; at 1.2 µM -61% | [6]; at 3.7 µM -47% | [6]; [17] 66% | [6]; at 11.0 µM -25% | [6]; at 33.0 µM -8% | [6]; at 100.0 µM 7% | [7]; at 1.2 µM -19% | [7]; at 3.7 µM -12% | [7]; at 11.0 µM 6% | [7]; at 33.0 µM 26% | [7]; at 100.0 µM 29% | [8]; [17] 0% | [8]; [18] 38% | [9]; at 1.2 µM 9% | [9]; at 3.7 µM 1% | [9]; at 11.0 µM 12% | [9]; at 33.0 µM 25% | [9]; at 100.0 µM 28% | [10]; [17] 46% | [10]; [18] 21% | [11]; at 1.2 µM -17% | [11]; at 3.7 µM -15% | [11]; [17] -13% | [11]; at 11.0 µM -2% | [11]; at 33.0 µM 9% | [11]; [18] 39% | [11]; at 50.0 µM 68.6% | [11]; at 100.0 µM 21% | [12]; at 1.2 µM -35% | [12]; at 3.7 µM -29% | [12]; at 11.0 µM -11% | [12]; at 33.0 µM 23% | [12]; at 100.0 µM 47% | [13]; at 1.2 µM -20% | [13]; at 3.7 µM -8% | [13]; at 11.0 µM 15% | [13]; at 33.0 µM 40% | [13]; at 100.0 µM 46% | [14]; [17] 50% | [14]; at 50.0 µM 67.7% | [15]; at 1.2 µM -30% | [15]; at 3.7 µM -13% | [15]; at 11.0 µM -18% | [15]; at 33.0 µM 17% | [15]; at 100.0 µM 30%

O=C(COc1ccc(Cl)cc1Cl)NO
inactive: [1]; at 1.2 µM -5% | [1]; at 3.7 µM 0% | [1]; at 11.0 µM 8% | [1]; at 33.0 µM 28% | [1]; at 100.0 µM 69% | [2]; at 1.2 µM -6% | [2]; at 3.7 µM -7% | [2]; at 11.0 µM -10% | [2]; at 33.0 µM -1% | [2]; at 100.0 µM 66% | [3]; at 1.2 µM -5% | [3]; at 3.7 µM 0% | [3]; at 11.0 µM 12% | [3]; at 33.0 µM 35% | [4]; at 1.2 µM -5% | [4]; at 3.7 µM -5% | [4]; at 11.0 µM -5% | [4]; at 33.0 µM 4% | [4]; at 100.0 µM 58% | [5]; at 1.2 µM -4% | [5]; at 3.7 µM -4% | [5]; [17] -138% | [5]; at 11.0 µM 10% | [5]; at 33.0 µM 50% | [5]; [18] 46% | [6]; at 1.2 µM 1% | [6]; at 3.7 µM -1% | [6]; [17] -46% | [6]; at 11.0 µM 11% | [6]; at 33.0 µM 43% | [6]; [18] -14% | [7]; at 1.2 µM -1% | [7]; at 3.7 µM 3% | [7]; at 11.0 µM 7% | [7]; at 33.0 µM 46% | [8]; [17] -58% | [8]; [18] 15% | [8]; at 50.0 µM 59.1% | [9]; at 1.2 µM -3% | [9]; at 3.7 µM -2% | [9]; at 11.0 µM 1% | [9]; at 33.0 µM 14% | [9]; at 100.0 µM 63% | [10]; [17] -60% | [10]; [18] -22% | [10]; at 50.0 µM 30.5% | [11]; at 1.2 µM -9% | [11]; at 3.7 µM -9% | [11]; [17] -67% | [11]; at 11.0 µM 2% | [11]; at 33.0 µM 24% | [11]; [18] 10% | [12]; at 1.2 µM -3% | [12]; at 3.7 µM -2% | [12]; at 11.0 µM -4% | [12]; at 33.0 µM -1% | [12]; at 100.0 µM 50% | [16]; at 1.2 µM 5% | [16]; at 3.7 µM -9% | [16]; at 11.0 µM -2% | [16]; at 33.0 µM 9% | [16]; at 100.0 µM 65% | [13]; at 1.2 µM -3% | [13]; at 3.7 µM 1% | [13]; at 11.0 µM 3% | [13]; at 33.0 µM 48% | [14]; [17] -118% | [14]; [18] -32% | [14]; at 50.0 µM 67.1% | [15]; at 1.2 µM -3% | [15]; at 3.7 µM 4% | [15]; at 11.0 µM 9% | [15]; at 33.0 µM 19% | [15]; at 100.0 µM 66%
active: [3]; at 100.0 µM 79% | [5]; at 50.0 µM 96.5% | [5]; at 100.0 µM 77% | [6]; at 50.0 µM 98.4% | [6]; at 100.0 µM 98% | [7]; at 100.0 µM 98% | [11]; at 50.0 µM 88% | [11]; at 100.0 µM 74% | [13]; at 100.0 µM 98%
